Pf Dd2 inh: inhibitors of Plasmodium falciparum Dd2 growth | P. falciparum Dd2 growth, SYBR Green, 72 h | Potency, µM (titrated, usually from 28.9 µM), usual class: inhibitors | 120,000 tested, 4.3% active | AID 1347417; active = well fitted inhibition curve with a large enough effect; also: nearly all actives have a fitted effect of over 65% in size
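Infected erythrocytes (Dd2, 0.3% parasitemia, 2.5% hematocrit final) are added to compound in RPMI-1640/Albumax II medium, grown 72 h at 37C in low oxygen, then lysed with saponin/Triton-X containing SYBR Green and read by fluorescence.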
Each line names hits and unclear results; the compound was inactive in the other large screens. The full list was thinned out, with hits kept by preference.

O=C(NCc1ccc(F)cc1)[C@@H]1C[C@H](c2ccc(F)cc2)N([S+](=O)([O-])C2CC2)C1	none
CCOC(=O)C1(Cc2ccccc2C)CCCN(Cc2nccn2CC)C1 (stereo unspecified)	Pf Dd2 inh 10µM
Cc1ccccc1NC(=O)N1CCCC(Cn2cnc3cccnc32)C1 (stereo unspecified)	none
CC(C)N1CCC(N2CCN(Cc3cn[nH]c3-c3cccc(F)c3)CC2CCO)CC1 (stereo unspecified)	none
Cc1cn2cc(C(=O)N3CCCCC3c3ccc(F)cc3)ccc2n1 (stereo unspecified)	none
CCn1c2c(c(=O)n1Cc1ccccc1)CCN(Cc1cncc(OC)c1)C2	none
CC(C)CN1C(=O)c2ccccc2C(C(=O)Nc2nncs2)C12CCCC2 (stereo unspecified)	Pf Dd2 inh 13µM
CCOC(=O)c1ccc(N2C(=O)Cc3cc(OCC)c(OCC)cc3C2c2ccccc2)cc1 (stereo unspecified)	none
COc1ccc(OCc2nc(C)c(CCO)c(=O)n2CC(=O)Nc2ccc(C)cc2C)cc1	none
CC(C)CNC(=O)N1CCCOCCNC(=O)[C@@H]2CCC[C@@H]21	none
COc1ccccc1N1CCN(C(=O)CSc2nc3ccccc3nc2Cc2ccc(C)cc2)CC1	none
COc1ccc(-c2cc(N3CCC(NC(=O)COc4ccc(F)cc4)CC3)n[nH]2)cc1	none
CCCSCCCNC(=O)C1CCN(C(=O)c2cc3sccc3n2C)CC1	Pf Dd2 inh 14µM
COc1ccc(NC(=O)C2(C)CCCc3cnc(Nc4cccnc4)nc32)cc1 (stereo unspecified)	none
O=C1CCN(C(=O)CN2CCCCCC2)CCCC(c2nc(-c3cccnc3)no2)CCN1 (stereo unspecified)	none
CC(=O)c1ccc(N2CCN(S(=O)(=O)c3cc(-c4noc(C)n4)ccc3C)CC2)cc1	none
Cc1ccc(C(=O)N2CC[C@@](C)(O)[C@@H](Cc3ccccc3)C2)cc1C	Pf Dd2 inh 8.9µM
Cc1n[nH]c(C)c1CCC(=O)NC1CCCc2c1[nH]c1ccc(F)cc21 (stereo unspecified)	none
Cc1nc(CN2CCN(C(=O)[C@H]3CC[C@@H](N)C3)CC2)cs1	none
COc1cccc(N2CCN(C(=O)CN3CCSc4ccc(S(=O)(=O)N(C)C)cc43)CC2)c1	Pf Dd2 inh 11.2µM
COc1cccc(-c2ccc3c(N)c(C(=O)Nc4cc(F)ccc4F)sc3n2)c1	none
COCCN1CCC2(C1)CN(C)c1ccc(C(=O)Nc3ccc(OC)cc3)cc12 (stereo unspecified)	none
COc1cccc(C(=O)N2CCC(N3C[C@H](O)C[C@H]3C(=O)N3CC=C(c4ccccc4)CC3)CC2)c1	Pf Dd2 inh 0.891µM
COCCNc1ncnc2c1CCN(C(=O)c1cscn1)CC2	none
COc1nc2c(cc1CNC(=O)c1ccn[nH]1)C(=O)N(CCc1ccccn1)C2	none
CN1CC(=O)N(c2ccccc2)Cc2c(NCCCc3ccccc3)ncnc21	Pf Dd2 inh 6.31µM
COc1ccc(-c2nc3n(n2)C(c2ccccc2)C(C(=O)Nc2cccnc2)=C(C)N3)cc1 (stereo unspecified)	none
CCCn1c(C)cnc1CCNC(=O)c1nn(C)c2ccccc12	none
C=CCN1CC(C(=O)NCc2cccnc2Oc2ccc(C)nc2)CC1=O (stereo unspecified)	none
c1coc(-c2nc(CNC3CCC4(CCNCC4)CC3)no2)c1	Pf Dd2 inh 11µM
COc1ccc(CNC(=O)N2CCCC(Cc3nncn3Cc3ccccc3)C2)cc1 (stereo unspecified)	none
Cc1ccccc1-c1nocc1CCC(=O)O	none
Cc1cc(N2CCC(C(=O)NCCC(C)C)CC2)n2nc(C)c(-c3ccc(Cl)cc3)c2n1	none
CN1CC2(CCN(C(=O)c3cccc(C#N)c3)CC2)CC1C(=O)N1CCOCC1 (stereo unspecified)	none
CCCN(CCC)C(=O)c1coc(COc2ccc3sc(C)nc3c2)n1	none
COc1ccccc1NC(=O)Nc1ccc(-c2nnc3n2CCCC3)cc1	Pf Dd2 inh 4µM
C[C@]1(CO)C2CC[C@@H](O)[C@@H](CC(=O)NCc3cccs3)[C@]2(C)CC[C@H]1OC(=O)NC1CCCCC1 (stereo partly specified)	Pf Dd2 inh 11µM
Cc1ccc(CC(=O)NCCc2noc(C3CC3)n2)cc1	none
O=C(NCCc1cnccn1)C1CCN(C(=O)C2CCC2)CC1	none
CC(=O)N1CCC(N[C@@H]2CO[C@H](CNC(=O)c3ccccc3)[C@H]2O)CC1	none
C=CCS(=O)(=O)N1CCCC(CCc2cccc(OC)c2)C1 (stereo unspecified)	none
CCN(CC)c1ccc(CN(C(=O)Cc2coc3ccc(C)cc23)C2CCS(=O)(=O)C2)cc1 (stereo unspecified)	Pf Dd2 inh 13µM
COc1ccc(CC(=O)N[C@@H]2CN(C)C[C@H]2CN(C)C)cc1OC	none
CCOc1ccccc1CN1CCC2(CCN(C(=O)NC3CCCC3)CC2)Oc2ccccc21	none
Cc1cnc(CCNC(=O)c2ccnn2C)n1C1CC1	none
O=C1c2[nH]nc(-c3ccccc3)c2C(c2ccccc2)N1c1cccc(C(F)(F)F)c1 (stereo unspecified)	none
c1ccc(-c2noc(CCNC3CCC4(CCNCC4)CC3)n2)nc1	none
CC(C)c1noc(-c2cn(C3CCCN(C(=O)c4ccc(F)c(F)c4)C3)nn2)n1 (stereo unspecified)	none
COc1ccc(-c2cc(-c3cccc(O)c3)cn3cncc23)cc1	Pf Dd2 inh 1.3µM
COCCOc1ccc(C(=O)N[C@@H]2CN(C(=O)Nc3cccc(C(F)(F)F)c3)CCC[C@H]2O)cc1	none
Cc1cc(C)c(S(=O)(=O)N2CCn3c(nn(CC4CC4)c3=O)C2)c(C)c1	none
CCN1c2cc(C(=O)NCc3ccccc3C)ccc2C(=O)N2CCCCCC21 (stereo unspecified)	Pf Dd2 inh 6.3µM
O=C(Nc1cc(Cl)cc(Cl)c1)c1ccc(F)c(S(=O)(=O)N2CCc3ccccc32)c1	Pf Dd2 inh 8.91µM
CC1=C[C@@H](CNC(=O)CC(C)(C)CC(=O)O)[C@H](C(C)C)C[C@H]1Cc1nc2c(C)cccc2[nH]1	none
CC(=O)N1CCCC(Cc2ncc(C)n2C(C)C)C1 (stereo unspecified)	none
C=CCN(C)CC[C@@H]1CC[C@H](O)[C@@H](C(=O)NC2CC2)O1	none
COc1ccc(-c2nc3n(n2)C(c2ccccc2F)C(C(=O)Nc2cccnc2)=C(C)N3)cc1OC (stereo unspecified)	Pf Dd2 inh 10µM
CN(C)c1ccc(Nc2nc3ccccc3n3nnnc23)cc1	Pf Dd2 inh 7.9µM
O=C(c1cccs1)N1CCC2(CC1)CN(C1CCC1)CC2CO (stereo unspecified)	none
CS(=O)(=O)N1Cc2ccccc2CC2(CCCN2Cc2cccnc2)C1 (stereo unspecified)	none
COc1ccc(-c2cc(-c3cccc(CO)c3)cn3cncc23)cn1	Pf Dd2 inh 4µM
CC(=O)c1ccc(NC(=O)O[C@@H]2CO[C@H]3[C@@H]2OC[C@@H]3NC(=O)c2ccc(C)cc2)cc1	none
O=C(CN1C(=O)NC(c2ccc(Cl)cc2)C2=C1COC2=O)NCCc1ccc(Cl)cc1 (stereo unspecified)	none
CCc1ccc(C(=O)N2CCC3(CC2)C(=O)N(CC(=O)N(C)C)CN3c2ccccc2)cc1	none
O=C(c1ccoc1)N1CCC2(CC1)CC(CO)N(C(=O)c1ccccc1)C2 (stereo unspecified)	none
CCOc1ccccc1NC(=O)c1sc2nc(-c3ccc(OC)cc3)ccc2c1N	none
Cc1oc(-c2cccc(Cl)c2)nc1CN1CCOCC1	none
COc1cc(NC(=O)C2CCN(c3cnc4ccccc4n3)CC2)cc(OC)c1OC	none
Cc1ccc(C2Cn3nnc(C(=O)N4CCC(C(=O)NCC5CC5)CC4)c3CO2)cc1 (stereo unspecified)	none
CC(=O)N1CCn2ncc(C(=O)Nc3ccc(Cl)cc3Cl)c2C1	none
COCCCn1c(C)cnc1CC1CCN(C(=O)Nc2ccc(C)c(C)c2)CC1	none
